Columns and labels:
Assay in all cases: DAPPL (digital affinity profiling via proximity ligation, sequencing); 10 mM Tris-HCl pH 7.5, 50 mM NaCl, 1 mM DTT, 4% glycerol, room temperature, 30 min; GST-TFs on glutathione beads, 16-mer random dsDNA library, 0.1% formaldehyde crosslink after washing; high values mean tight binding
FLI1 = biological target: T1, FLI1 (Homo sapiens, UniProt Q01543 1-452); conditions: protein: recombinant; tags: N-terminal GST; dsDNA, one strand shown
T1 sequence: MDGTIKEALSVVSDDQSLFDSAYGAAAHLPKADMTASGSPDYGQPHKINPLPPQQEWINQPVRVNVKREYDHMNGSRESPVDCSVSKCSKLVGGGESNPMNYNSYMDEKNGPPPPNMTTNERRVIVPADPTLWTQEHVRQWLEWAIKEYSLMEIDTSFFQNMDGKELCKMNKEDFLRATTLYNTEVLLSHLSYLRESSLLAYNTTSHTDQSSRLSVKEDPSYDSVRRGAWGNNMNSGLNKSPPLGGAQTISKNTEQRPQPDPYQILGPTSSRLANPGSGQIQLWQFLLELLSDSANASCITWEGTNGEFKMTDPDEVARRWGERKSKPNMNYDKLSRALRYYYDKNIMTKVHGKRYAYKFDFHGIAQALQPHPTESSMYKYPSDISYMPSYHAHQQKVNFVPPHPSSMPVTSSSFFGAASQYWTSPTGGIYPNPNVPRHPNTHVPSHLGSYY
Outline: (§1)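 Binding signal is given per hexamer as its read frequency for a factor divided by its frequency in the tag-only sample. GST-fused human transcription factors were expressed in yeast, captured on glutathione beads, barcoded with DNA and pooled with that sample, then incubated with 200 nmole of a 16-mer random double-stranded DNA library in Tris/NaCl/DTT/glycerol buffer for 30 min at room temperature. The pools were then washed, crosslinked, proximity-ligated, amplified by PCR and sequenced on an Illumina NextSeq500.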

ELK1 = biological target: T2, ELK1 (Homo sapiens, UniProt P19419 1-428); conditions: protein: recombinant; tags: N-terminal GST; dsDNA, one strand shown
T2 sequence: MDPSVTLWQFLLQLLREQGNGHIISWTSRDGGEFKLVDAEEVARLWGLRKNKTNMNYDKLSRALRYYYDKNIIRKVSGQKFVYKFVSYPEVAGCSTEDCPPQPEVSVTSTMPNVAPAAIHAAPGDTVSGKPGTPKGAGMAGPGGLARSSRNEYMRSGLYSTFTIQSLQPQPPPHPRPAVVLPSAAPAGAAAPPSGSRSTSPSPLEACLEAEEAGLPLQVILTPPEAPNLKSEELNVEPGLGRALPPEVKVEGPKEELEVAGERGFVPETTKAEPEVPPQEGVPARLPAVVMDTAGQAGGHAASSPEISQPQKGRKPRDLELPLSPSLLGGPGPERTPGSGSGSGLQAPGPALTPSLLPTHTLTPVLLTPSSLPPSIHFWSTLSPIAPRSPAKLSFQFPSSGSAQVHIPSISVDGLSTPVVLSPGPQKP
Outline: as §1

GABPA = biological target: T3, GABPA (Homo sapiens, UniProt Q06546 1-454); conditions: protein: recombinant; tags: N-terminal GST; dsDNA, one strand shown
T3 sequence: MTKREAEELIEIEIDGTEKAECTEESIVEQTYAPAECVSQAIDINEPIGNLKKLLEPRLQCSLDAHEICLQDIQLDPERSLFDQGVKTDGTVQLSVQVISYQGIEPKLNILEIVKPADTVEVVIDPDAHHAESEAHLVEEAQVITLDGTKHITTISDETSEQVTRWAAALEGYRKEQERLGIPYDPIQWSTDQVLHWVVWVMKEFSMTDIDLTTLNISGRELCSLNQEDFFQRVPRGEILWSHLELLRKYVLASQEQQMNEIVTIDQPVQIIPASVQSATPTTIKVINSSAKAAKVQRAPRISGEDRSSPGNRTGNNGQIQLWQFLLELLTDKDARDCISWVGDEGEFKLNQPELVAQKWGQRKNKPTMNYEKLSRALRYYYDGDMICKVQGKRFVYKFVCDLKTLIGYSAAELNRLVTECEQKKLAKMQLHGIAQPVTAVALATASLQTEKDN
Outline: as §1

ERG = biological target: T4, ERG (Homo sapiens, UniProt P11308 1-479); conditions: protein: recombinant; tags: N-terminal GST; dsDNA, one strand shown
T4 sequence: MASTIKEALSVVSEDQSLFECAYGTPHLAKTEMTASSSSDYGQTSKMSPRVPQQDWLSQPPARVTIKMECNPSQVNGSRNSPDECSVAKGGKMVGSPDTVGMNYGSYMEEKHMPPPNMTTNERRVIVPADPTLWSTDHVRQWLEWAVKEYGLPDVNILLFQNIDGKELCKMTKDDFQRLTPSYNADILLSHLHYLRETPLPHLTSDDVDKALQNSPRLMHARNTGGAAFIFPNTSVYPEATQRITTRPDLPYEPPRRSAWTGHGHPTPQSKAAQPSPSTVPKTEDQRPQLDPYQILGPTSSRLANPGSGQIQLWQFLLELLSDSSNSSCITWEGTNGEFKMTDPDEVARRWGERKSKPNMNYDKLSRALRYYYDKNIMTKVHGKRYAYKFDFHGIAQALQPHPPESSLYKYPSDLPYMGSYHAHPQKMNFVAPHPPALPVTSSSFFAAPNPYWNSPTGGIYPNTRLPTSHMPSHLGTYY
Outline: as §1

ELF1 = ELF1 (Homo sapiens, UniProt P32519 1-619); conditions: protein: recombinant; tags: N-terminal GST; dsDNA, one strand shown
Outline: as §1

EHF = biological target: T5, EHF (Homo sapiens, UniProt Q9NZC4 1-300); conditions: protein: recombinant; tags: N-terminal GST; dsDNA, one strand shown
T5 sequence: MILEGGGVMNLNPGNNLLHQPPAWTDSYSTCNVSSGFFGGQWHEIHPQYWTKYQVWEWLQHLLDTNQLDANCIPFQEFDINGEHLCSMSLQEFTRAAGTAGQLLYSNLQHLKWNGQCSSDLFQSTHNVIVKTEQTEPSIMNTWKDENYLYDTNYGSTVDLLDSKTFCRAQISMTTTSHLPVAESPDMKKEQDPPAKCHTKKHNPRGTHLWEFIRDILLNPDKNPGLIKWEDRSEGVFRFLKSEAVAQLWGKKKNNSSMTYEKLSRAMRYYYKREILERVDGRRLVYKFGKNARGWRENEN
Outline: as §1

SPI1 = SPI1 (Homo sapiens, UniProt P17947 1-270); conditions: protein: recombinant; tags: N-terminal GST; dsDNA, one strand shown
Outline: as §1

SPIB = SPIB (Homo sapiens, UniProt Q01892 1-262); conditions: protein: recombinant; tags: N-terminal GST; dsDNA, one strand shown
Outline: as §1

ELK3 = biological target: T6, ELK3 (Homo sapiens, UniProt P41970 1-407); conditions: protein: recombinant; tags: N-terminal GST; dsDNA, one strand shown
T6 sequence: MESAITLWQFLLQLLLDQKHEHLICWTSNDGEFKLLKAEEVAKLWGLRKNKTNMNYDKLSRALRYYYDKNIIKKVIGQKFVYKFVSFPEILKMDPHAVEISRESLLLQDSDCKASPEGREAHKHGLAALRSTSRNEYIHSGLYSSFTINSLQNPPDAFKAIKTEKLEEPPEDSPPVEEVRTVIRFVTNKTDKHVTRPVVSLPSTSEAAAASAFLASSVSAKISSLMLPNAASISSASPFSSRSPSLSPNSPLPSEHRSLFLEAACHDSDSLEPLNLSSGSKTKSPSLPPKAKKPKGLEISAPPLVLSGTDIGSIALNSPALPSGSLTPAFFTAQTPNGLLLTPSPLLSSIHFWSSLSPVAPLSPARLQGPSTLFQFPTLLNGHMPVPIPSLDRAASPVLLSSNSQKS
Outline: as §1

FEV = biological target: T7, FEV (Homo sapiens, UniProt Q99581 1-238); conditions: protein: recombinant; tags: N-terminal GST; dsDNA, one strand shown
T7 sequence: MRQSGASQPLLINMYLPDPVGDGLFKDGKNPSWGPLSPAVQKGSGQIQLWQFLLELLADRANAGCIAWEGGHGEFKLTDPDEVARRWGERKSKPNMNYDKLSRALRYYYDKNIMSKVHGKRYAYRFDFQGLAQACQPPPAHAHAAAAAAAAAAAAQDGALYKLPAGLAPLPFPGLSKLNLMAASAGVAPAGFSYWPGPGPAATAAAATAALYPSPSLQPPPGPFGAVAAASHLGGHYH
Outline: as §1

ETV5 = ETV5 (Homo sapiens, UniProt P41161 1-510); conditions: protein: recombinant; tags: N-terminal GST; dsDNA, one strand shown
Outline: as §1

HSF1 = HSF1 (Homo sapiens, UniProt Q00613 1-529); conditions: protein: recombinant; tags: N-terminal GST; chain copies: 3; dsDNA, one strand shown
Outline: as §1

SPIC = biological target: T8, SPIC (Homo sapiens, UniProt Q8N5J4 1-248); conditions: protein: recombinant; tags: N-terminal GST; dsDNA, one strand shown
T8 sequence: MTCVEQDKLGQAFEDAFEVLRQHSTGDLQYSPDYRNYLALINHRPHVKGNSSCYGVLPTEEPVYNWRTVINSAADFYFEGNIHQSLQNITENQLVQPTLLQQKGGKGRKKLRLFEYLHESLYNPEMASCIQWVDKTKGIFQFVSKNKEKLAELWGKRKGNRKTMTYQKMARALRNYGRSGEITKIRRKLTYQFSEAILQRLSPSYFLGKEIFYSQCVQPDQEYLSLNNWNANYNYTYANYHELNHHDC
Outline: as §1

ELF4 = ELF4 (Homo sapiens, UniProt Q99607 1-663); conditions: protein: recombinant; tags: N-terminal GST; dsDNA, one strand shown
Outline: as §1

ELK4 = biological target: T9, ELK4 (Homo sapiens, UniProt P28324-2 1-405); conditions: protein: recombinant; tags: N-terminal GST; dsDNA, one strand shown
T9 sequence: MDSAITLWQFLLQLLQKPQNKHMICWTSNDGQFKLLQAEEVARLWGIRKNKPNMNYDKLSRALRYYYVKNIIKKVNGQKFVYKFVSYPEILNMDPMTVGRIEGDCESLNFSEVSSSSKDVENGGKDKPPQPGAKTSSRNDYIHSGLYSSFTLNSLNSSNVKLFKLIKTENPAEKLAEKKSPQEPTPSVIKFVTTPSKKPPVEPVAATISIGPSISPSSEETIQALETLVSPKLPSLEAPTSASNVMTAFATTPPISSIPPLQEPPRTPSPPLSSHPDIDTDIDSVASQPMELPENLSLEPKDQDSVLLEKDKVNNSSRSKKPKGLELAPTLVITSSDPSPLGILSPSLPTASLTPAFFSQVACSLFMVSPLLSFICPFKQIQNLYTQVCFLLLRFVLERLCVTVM
Outline: as §1

ETV2 = biological target: T10, ETV2 (Homo sapiens, UniProt O00321 1-342); conditions: protein: recombinant; tags: N-terminal GST; dsDNA, one strand shown
T10 sequence: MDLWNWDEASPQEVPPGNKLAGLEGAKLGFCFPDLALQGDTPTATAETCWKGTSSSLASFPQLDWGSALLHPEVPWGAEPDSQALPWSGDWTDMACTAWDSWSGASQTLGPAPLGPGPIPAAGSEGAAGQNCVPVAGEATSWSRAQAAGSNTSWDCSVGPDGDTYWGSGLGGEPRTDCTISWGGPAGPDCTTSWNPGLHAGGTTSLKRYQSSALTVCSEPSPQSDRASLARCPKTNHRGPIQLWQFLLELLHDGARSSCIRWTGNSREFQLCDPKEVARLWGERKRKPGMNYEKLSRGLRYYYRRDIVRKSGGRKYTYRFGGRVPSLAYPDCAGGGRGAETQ
Outline: as §1

ELF3 = biological target: T11, ELF3 (Homo sapiens, UniProt P78545 1-371); conditions: protein: recombinant; tags: N-terminal GST; dsDNA, one strand shown
T11 sequence: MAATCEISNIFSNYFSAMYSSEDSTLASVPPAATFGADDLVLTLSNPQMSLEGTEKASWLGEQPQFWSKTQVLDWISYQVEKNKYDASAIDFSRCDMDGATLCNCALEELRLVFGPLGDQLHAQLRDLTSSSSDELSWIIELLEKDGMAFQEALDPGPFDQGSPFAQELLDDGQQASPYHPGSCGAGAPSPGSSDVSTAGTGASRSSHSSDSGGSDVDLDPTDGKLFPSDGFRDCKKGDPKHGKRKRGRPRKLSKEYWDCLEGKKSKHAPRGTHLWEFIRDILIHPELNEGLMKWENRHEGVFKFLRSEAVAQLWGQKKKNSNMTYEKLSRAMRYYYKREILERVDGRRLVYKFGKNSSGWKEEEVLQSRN
Outline: as §1

CRX = CRX (Homo sapiens, UniProt O43186 1-299); conditions: protein: recombinant; tags: N-terminal GST; dsDNA, one strand shown
Outline: as §1

ETV1 = ETV1 (Homo sapiens, UniProt P50549 1-477); conditions: protein: recombinant; tags: N-terminal GST; dsDNA, one strand shown
Outline: as §1

ELF1, sequence (P32519 whole entry): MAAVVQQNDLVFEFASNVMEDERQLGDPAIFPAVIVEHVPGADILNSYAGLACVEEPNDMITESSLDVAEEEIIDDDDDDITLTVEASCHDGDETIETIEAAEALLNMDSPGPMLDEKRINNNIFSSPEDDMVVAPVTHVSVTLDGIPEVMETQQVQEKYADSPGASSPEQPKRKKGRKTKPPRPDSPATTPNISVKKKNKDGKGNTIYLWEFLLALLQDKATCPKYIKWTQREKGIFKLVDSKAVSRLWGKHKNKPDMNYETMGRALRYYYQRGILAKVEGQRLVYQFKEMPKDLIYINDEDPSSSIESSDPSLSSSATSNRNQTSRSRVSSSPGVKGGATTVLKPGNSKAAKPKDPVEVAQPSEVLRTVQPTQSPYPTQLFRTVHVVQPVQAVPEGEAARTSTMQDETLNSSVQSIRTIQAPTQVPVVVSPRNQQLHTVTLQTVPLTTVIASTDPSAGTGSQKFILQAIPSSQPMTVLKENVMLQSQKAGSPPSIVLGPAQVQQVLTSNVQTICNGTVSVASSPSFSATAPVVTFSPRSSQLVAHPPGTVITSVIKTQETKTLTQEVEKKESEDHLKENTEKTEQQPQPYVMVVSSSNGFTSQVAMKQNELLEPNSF
ELF4, sequence (Q99607 whole entry): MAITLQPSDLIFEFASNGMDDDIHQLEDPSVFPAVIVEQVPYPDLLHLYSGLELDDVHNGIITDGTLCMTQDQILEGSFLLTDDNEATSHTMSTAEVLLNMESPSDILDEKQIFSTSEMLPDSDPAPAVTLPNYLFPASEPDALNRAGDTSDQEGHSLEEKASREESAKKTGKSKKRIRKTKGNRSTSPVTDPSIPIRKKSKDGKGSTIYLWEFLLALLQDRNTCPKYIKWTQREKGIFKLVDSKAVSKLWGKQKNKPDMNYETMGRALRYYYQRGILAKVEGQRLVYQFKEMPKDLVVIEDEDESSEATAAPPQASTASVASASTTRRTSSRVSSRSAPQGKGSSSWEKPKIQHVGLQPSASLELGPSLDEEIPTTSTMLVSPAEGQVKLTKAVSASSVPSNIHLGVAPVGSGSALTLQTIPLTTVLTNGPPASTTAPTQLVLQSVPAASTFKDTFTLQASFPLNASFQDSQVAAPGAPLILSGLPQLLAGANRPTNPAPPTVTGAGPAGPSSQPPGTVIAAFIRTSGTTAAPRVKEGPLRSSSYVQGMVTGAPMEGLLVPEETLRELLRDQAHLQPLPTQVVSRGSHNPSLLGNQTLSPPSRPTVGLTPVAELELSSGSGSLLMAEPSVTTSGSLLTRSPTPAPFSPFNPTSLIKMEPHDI
ETV1, sequence (P50549 whole entry): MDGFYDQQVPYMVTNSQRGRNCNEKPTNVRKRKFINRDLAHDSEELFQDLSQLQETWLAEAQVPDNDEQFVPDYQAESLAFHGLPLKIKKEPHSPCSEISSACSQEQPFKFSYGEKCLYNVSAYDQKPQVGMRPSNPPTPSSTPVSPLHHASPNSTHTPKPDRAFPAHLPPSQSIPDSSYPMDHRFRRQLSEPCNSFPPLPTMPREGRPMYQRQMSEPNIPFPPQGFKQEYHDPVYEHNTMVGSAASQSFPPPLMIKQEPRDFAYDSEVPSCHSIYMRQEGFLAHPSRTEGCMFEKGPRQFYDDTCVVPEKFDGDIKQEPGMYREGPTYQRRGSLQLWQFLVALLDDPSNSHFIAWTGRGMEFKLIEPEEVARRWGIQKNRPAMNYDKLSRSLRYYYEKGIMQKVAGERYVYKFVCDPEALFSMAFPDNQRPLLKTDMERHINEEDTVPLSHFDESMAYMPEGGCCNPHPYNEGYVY
HSF1, sequence (Q00613 whole entry): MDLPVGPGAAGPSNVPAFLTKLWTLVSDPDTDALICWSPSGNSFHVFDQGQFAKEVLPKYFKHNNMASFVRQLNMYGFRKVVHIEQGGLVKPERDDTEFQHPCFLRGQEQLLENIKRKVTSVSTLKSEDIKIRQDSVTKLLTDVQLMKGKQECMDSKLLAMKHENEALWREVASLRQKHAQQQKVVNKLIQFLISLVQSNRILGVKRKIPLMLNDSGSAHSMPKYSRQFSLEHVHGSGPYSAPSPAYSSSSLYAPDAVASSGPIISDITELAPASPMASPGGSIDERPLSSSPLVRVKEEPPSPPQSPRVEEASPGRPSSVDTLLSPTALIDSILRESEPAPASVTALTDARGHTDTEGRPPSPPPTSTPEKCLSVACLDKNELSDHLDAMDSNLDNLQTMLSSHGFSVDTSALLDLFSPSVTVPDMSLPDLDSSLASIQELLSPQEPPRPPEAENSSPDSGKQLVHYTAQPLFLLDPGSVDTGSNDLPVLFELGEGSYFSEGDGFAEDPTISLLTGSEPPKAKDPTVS
SPIB, sequence (Q01892 whole entry): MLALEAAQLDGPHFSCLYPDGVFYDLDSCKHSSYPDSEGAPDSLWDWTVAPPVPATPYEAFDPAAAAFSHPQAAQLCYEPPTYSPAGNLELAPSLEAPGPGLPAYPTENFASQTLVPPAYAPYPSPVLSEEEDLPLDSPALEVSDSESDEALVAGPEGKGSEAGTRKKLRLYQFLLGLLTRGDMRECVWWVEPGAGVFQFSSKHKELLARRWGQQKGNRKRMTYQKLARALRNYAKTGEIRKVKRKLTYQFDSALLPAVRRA
ETV5, sequence (P41161 whole entry): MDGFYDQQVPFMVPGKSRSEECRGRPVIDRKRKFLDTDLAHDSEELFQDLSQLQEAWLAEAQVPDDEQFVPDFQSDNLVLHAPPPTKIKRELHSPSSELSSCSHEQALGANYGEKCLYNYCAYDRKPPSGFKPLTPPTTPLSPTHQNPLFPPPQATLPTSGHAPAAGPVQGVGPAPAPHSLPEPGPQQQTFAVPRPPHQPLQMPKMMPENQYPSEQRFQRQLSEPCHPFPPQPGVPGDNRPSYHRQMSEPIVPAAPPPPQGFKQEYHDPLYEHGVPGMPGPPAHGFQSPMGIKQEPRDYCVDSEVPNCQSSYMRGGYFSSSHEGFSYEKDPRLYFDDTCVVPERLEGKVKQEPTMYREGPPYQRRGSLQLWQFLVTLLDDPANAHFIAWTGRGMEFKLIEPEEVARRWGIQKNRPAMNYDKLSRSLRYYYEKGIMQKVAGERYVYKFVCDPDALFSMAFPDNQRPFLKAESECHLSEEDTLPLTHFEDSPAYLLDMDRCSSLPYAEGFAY
CRX, sequence (O43186 whole entry): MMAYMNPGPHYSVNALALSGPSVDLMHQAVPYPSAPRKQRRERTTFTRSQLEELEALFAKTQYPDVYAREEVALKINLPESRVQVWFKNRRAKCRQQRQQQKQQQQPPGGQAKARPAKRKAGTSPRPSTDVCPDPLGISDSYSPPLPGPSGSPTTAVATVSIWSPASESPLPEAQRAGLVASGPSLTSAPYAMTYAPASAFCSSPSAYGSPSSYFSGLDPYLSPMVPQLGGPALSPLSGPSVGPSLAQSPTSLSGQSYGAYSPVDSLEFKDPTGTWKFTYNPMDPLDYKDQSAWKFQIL

Sequence: TCTTGG
- binding signal (FLI1): 1.44 fold enrichment (6-mer frequency, TF over GST control)
- binding signal (ELK1): 1.35 fold enrichment (6-mer frequency, TF over GST control)
- binding signal (GABPA): 1.52 fold enrichment (6-mer frequency, TF over GST control)
- binding signal (ERG): 1.38 fold enrichment (6-mer frequency, TF over GST control)
- binding signal (ELF1): 1.28 fold enrichment (6-mer frequency, TF over GST control)
- binding signal (EHF): 1.48 fold enrichment (6-mer frequency, TF over GST control)
- binding signal (SPI1): 1.35 fold enrichment (6-mer frequency, TF over GST control)
- binding signal (SPIB): 1.4 fold enrichment (6-mer frequency, TF over GST control)
- binding signal (ELK3): 1.4 fold enrichment (6-mer frequency, TF over GST control)
- binding signal (FEV): 1.3 fold enrichment (6-mer frequency, TF over GST control)
- binding signal (ETV5): 1.32 fold enrichment (6-mer frequency, TF over GST control)
- binding signal (HSF1): 1.39 fold enrichment (6-mer frequency, TF over GST control)
- binding signal (SPIC): 1.47 fold enrichment (6-mer frequency, TF over GST control)
- binding signal (ELF4): 1.39 fold enrichment (6-mer frequency, TF over GST control)
- binding signal (ELK4): 1.41 fold enrichment (6-mer frequency, TF over GST control)
- binding signal (ETV2): 1.22 fold enrichment (6-mer frequency, TF over GST control)
- binding signal (ELF3): 1.41 fold enrichment (6-mer frequency, TF over GST control)
- binding signal (CRX): 1.32 fold enrichment (6-mer frequency, TF over GST control)
- binding signal (ETV1): 1.23 fold enrichment (6-mer frequency, TF over GST control)

— PMC7862700, “An all-to-all approach to the identification of sequence-specific readers for epigenetic DNA modifications on cytosine”
